This is part of a sample that, as a whole, favours compounds with a hit. Of some 83,000 tested, about 20% had one in any assay.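 Negative percent growth values reflect cell death: -40 means 40% of the cells present at the start died, and -100 means all died.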 Active and inactive are the calls of the source.

The experiment has as its system HCC-2998 colon. The experiment in a line: NCI-60 one-dose screen, 48 h (100 = growth as untreated, 0 = no growth, -100 = all killed). The note with it: 10 µM. On the procedure: Growth inhibition of the HCC-2998 human tumor cell line is measured as a screen for anti-cancer activity. Cells are grown in 96 well plates and exposed to the test compound for 48 hours. Compounds are tested at a single concentration, which is 10^-5 M for most compounds. The reported endpoint is percent growth (GI% or GIPRCNT), where numbers from 0 - 100% represent growth inhibition, and numbers from -100% - 0 represent cell death. For example, a value of 40 represents 60% growth inhibition. A value of 0 means no net growth occurred over the course of the experiment. A value of -40 indicates 40% of cells at the beginning of the experiment died by the end of the experiment. A value of -100 means all cells are dead at the end of the experiment.
NCI-60 Human Tumor Cell Lines Screen was performed using the standard one-dose NCI protocol, which is described in more detail at https://dtp.cancer.gov/discovery_development/nci-60/default.htm.
Compounds with GIPRCNT values below 10 were considered active. Activity score was based on GIPRCNT using the following formula: […]
Score is 0 for GIPRCNT values of 100 or above, 50 for GIPRCNT values of 0, and 100 for GIPRCNT values of -100.
`O=C(c1ccc(Cl)cc1)C1[C@H](c2ccc(Br)cc2)[C@@H](c2ccccc2)NC12C(=O)Nc1ccc(Cl)cc12` (stereo not given in full): the growth is -94.9% (active).

As for `CN1CCCN(Cc2ccc(C(=O)Nc3cccc(Nc4ccc5c(O)cccc5n4)c3)cc2C(F)(F)F)CC1`, the growth was -85.3% (active).

For `CN(CCF)c1ccc(/C=C/C(=O)c2ccc(N)cc2O)cc1`, the growth was 88.5% (inactive).

On to `COc1ccc2[nH]cc(/C=N/Nc3cccc(Cl)n3)c2c1`, for which the growth is 39.7% (inactive).

For `COc1ccccc1[C@H]1C(C(=O)c2ccc(Cl)cc2)C2(N[C@@H]1c1ccccc1)C(=O)Nc1ccc(Cl)cc12` (stereo not given in full), the growth is -18.8% (active).

On to `C#CCNC(=O)[C@]12CCC(C)(C)C[C@H]1C1=CC[C@@H]3[C@@](C)(CCC#N)[C@H](C(=C)C)CC[C@@]3(C)[C@]1(C)CC2`, for which the growth is 75.4% (inactive).

Regarding `CN1C(=O)N(C)C2SC(N/N=C/C=C/c3ccccc3)=NC21` (stereo not given), the growth was 85.3% (inactive).

For `N#Cc1c(NC(=O)c2ccc(C(F)(F)F)c(Cl)c2)sc2c1CCC(=O)C2`, the growth was -74.4% (active).

Take `Cn1c(O)c(N=Nc2nc(-c3cc4ccccc4oc3=O)cs2)c2cc(Br)ccc21`: the growth is 97.7% (inactive).

Turning to `O=C(CS(=O)(=O)c1oc(-c2ccc(Cl)cc2)nc1S(=O)(=O)c1ccccc1)N1CCCC1`, the growth is 21.8% (inactive).

Consider `O=c1[nH]c2ccccc2cc1CSc1ccc(Nc2nccc(-c3ccc4c(c3)OCO4)n2)cc1`, for which the growth is 95.5% (inactive).

With `CCOC(=O)N/C(=C1/OCCN1C)[P+](c1ccccc1)(c1ccccc1)c1ccccc1`, the growth is 60.4% (inactive).

With `CCN1CCN(c2ccc(NC(=O)Nc3ccc(-c4cc(C(=O)NC(C)C)c5ncccc5n4)cc3)cc2C(F)(F)F)CC1`, the growth was -98.2% (active).

For the molecule `Cc1ccc(CSc2nc(-c3ccc(F)cc3)c(C#N)c(=O)[nH]2)cc1`, the growth is 115% (inactive).

With `Cc1cc2c(c(O)c1Br)-c1ncoc1C(=O)[C@]1(C)CC[C@H](C(C)C)[C@H]21`, the growth is 38.2% (inactive).

`N#Cc1c(Cl)nc(SCc2ccc(F)cc2)nc1-c1ccc(F)cc1`: the growth was 111% (inactive).

On to `O=C1Nc2ccc(Cl)cc2/C1=C/c1cccc(OCc2ccccn2)c1`, for which the growth is -73.2% (active).

Take `CN(C)c1cccc2c(S(=O)(=O)Nc3cccc(-c4csc(NC(=O)CCCCCN5CCN(c6cc7c(cc6F)C(=O)N(C6CCC(=O)NC6=O)C7=O)CC5)n4)c3)cccc12` (stereo not given): the growth is 111% (inactive).

In the case of `O=C(Nc1ccc(Cl)c([N+](=O)[O-])c1)Nc1ccc(Cl)c([N+](=O)[O-])c1`, the growth is 12.7% (inactive).

In the case of `O=c1[nH]c2ccccc2cc1CSc1ccc(Nc2nccc(-c3ccc(C(F)(F)F)cc3)n2)cc1`, the growth was 48.1% (inactive).

In the case of `CCN1CCN(Cc2ccc(NC(=O)c3cccc(-n4cc(-c5ccc(NC(C)=O)nc5)nn4)c3)cc2C(F)(F)F)CC1`, the growth was 115% (inactive).

As to `Clc1ccc(/C=N/Nc2ncnc3sc4c(c23)CCN(Cc2ccccc2)C4)cc1`, the growth was 19.8% (inactive).

`CC1=N/C(=C\c2ccc(N(C)C)cc2)C(=O)N1CCc1ccc(S(N)(=O)=O)cc1`: the growth is 97.5% (inactive).

In the case of `Cc1ccc(NC(=O)c2ccc(-n3c(=O)[nH]c4ccccc4c3=O)cc2)cc1`, the growth is 108% (inactive).

Regarding `CC1(c2ccccc2)NC(=O)N(CC(=O)Nc2ccc(C(=O)/C=C/c3ccc(Cl)cc3)cc2)C1=O` (stereo not given), the growth is -99.1% (active).

For `COc1cccc(/C=N/NC(=O)c2ccc3nc(-c4ccc(Cl)cc4)[nH]c3c2)c1O`, the growth was -98% (active).

Turning to `CC(C)c1ccc(C(=O)Nc2sc3c(c2C(N)=O)CCC(=O)C3=O)cc1`, the growth is 119% (inactive).

Regarding `COc1csc(/C=N/NC(=O)c2[nH]c3ccc(Br)cc3c2-c2ccccc2)c1`, the growth is 7.87% (active).

As for `O=c1c2ccccc2nc(COc2ccccc2)n1/N=C/c1ccc(N2CCOCC2)cc1`, the growth is 99.2% (inactive).

For `O=C(c1ccc(Cl)cc1)C1[C@H](c2ccccc2Br)[C@@H](c2ccccc2)NC12C(=O)Nc1ccccc12` (stereo not given in full), the growth is 7.29% (active).

As to `O=C(CSc1nnc(-c2ccc3nc(-c4ccccc4)[nH]c3c2)o1)Nc1ccc(Br)cc1`, the growth is 90.2% (inactive).

`COc1ccc(/C=C/C(=O)c2ccc(S(=O)(=O)NCCNc3nc(Nc4ccc(F)cc4)nc(N(C)C)n3)cc2)cc1`: the growth is 59.3% (inactive).

For `CCOC(=O)C1NN(c2ccc(S(N)(=O)=O)cc2)c2nc3nc(-c4cccs4)cc(-c4cccs4)c3c(=O)n21` (stereo not given), the growth is 107% (inactive).

Turning to `O/N=C(\CSc1nnc(-c2c[nH]c3ccccc23)n1-c1ccccc1)c1ccc(Cl)cc1`, the growth was 17% (inactive).

Turning to `CC1(C)CC[C@]2(C(=O)O)CC[C@]3(C)C(=CC[C@@H]4[C@@]5(C)C/C(=C/c6ccncc6)[C@H](O)C(C)(C)[C@@H]5CC[C@]43C)[C@@H]2C1`, the growth was 49.1% (inactive).

On to `CC(=C(c1ccc(OCCN2CCCCC2)cc1)c1ccc(OCCN2CCCCC2)cc1)c1ccccc1`, for which the growth is 15.7% (inactive).

For the molecule `O=C1Nc2ccc(Cl)cc2/C1=C/c1ccc(OCc2ccccn2)cc1`, the growth was 105% (inactive).

Regarding `CN1CCN(c2ccc(Nc3nc(NCCCNC(=O)C4CCCCC4)c4sccc4n3)cc2)CC1`, the growth was 59.5% (inactive).

On to `CCNCCCn1c2c(c3cc(OC)c(OC)cc3c1=O)C(=O)c1cc3c(nc1-2)OCO3`, for which the growth was 20% (inactive).

`COc1ccc2ncc(C#Cc3cncc(C(=O)Nc4ccc(CN5CCN(C)CC5)c(C(F)(F)F)c4)c3)n2n1`: the growth was -95.8% (active).

For the origin of these results see PubChem BioAssay (NCI).
